Source: PubChem BioAssay (NCATS)
Records with an inconclusive call do not appear. Active and inactive are the calls of the source. Unless noted, calls follow the shape of the dose curve; as a rule, active = well fitted cell-killing curve with a large enough effect; inconclusive = small, poorly fitted or top-dose-only effect, or effect the other way; inactive = no such curve, though single readings can be large or run the other way.

Tests used:
[1] = Quantitative High-Throughput drug screen in 47 multiple myeloma cell lines against the NCATS MIPE library collection: KMS28PE_JCRB cell viability assay (AID 1918983); also: nearly all actives have a fitted effect of over 35% in size; also: potency is read from the fitted curve at half-maximal effect
How it was run: (§1)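 Myeloma cells (500/well) treated with MIPE 4.0 compounds for 48 h at 37 °C, 5% CO2. Viability read as ATP via CellTiter-Glo luminescence after 5 min at RT; DMSO-only wells = 100%, media-only = 0% viability.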

[2] = Quantitative High-Throughput drug screen in 47 multiple myeloma cell lines against the NCATS MIPE library collection: KMS34_JCRB cell viability assay (AID 1918985); also: nearly all actives have a fitted effect of over 40% in size; also: potency is read from the fitted curve at half-maximal effect
How it was run: as §1

[3] = Quantitative High-Throughput drug screen in 47 multiple myeloma cell lines against the NCATS MIPE library collection: OCIMY7_PLB cell viability assay (AID 1918987); also: nearly all actives have a fitted effect of over 65% in size; also: potency is read from the fitted curve at half-maximal effect
How it was run: as §1

[4] = Quantitative High-Throughput drug screen in 47 multiple myeloma cell lines against the NCATS MIPE library collection: OCIMY5_PLB cell viability assay (AID 1918988); also: nearly all actives have a fitted effect of over 65% in size; also: potency is read from the fitted curve at half-maximal effect
How it was run: as §1

[5] = Quantitative High-Throughput drug screen in 47 multiple myeloma cell lines against the NCATS MIPE library collection: OPM1_PLB cell viability assay (AID 1918989); also: nearly all actives have a fitted effect of over 40% in size; also: potency is read from the fitted curve at half-maximal effect
How it was run: as §1

[6] = Quantitative High-Throughput drug screen in 47 multiple myeloma cell lines against the NCATS MIPE library collection: SKMM1_PLB cell viability assay (AID 1919863); conditions: SKMM1 myeloma viability, CellTiter-Glo ATP, 48 h; viability: stronger effect = lower value; also: nearly all actives have a fitted effect of over 35% in size; also: potency is read from the fitted curve at half-maximal effect
How it was run: as §1

[7] = Quantitative High-Throughput drug screen in 47 multiple myeloma cell lines against the NCATS MIPE library collection: U266_ATCC cell viability assay (AID 1919864); also: nearly all actives have a fitted effect of over 35% in size; also: potency is read from the fitted curve at half-maximal effect
How it was run: as §1

[8] = Quantitative High-Throughput drug screen in 47 multiple myeloma cell lines against the NCATS MIPE library collection: XG6_PLB cell viability assay (AID 1919865); also: nearly all actives have a fitted effect of over 40% in size; also: potency is read from the fitted curve at half-maximal effect
How it was run: as §1

[9] = Quantitative High-Throughput drug screen in 47 multiple myeloma cell lines against the NCATS MIPE library collection: XG1_PLB cell viability assay (AID 1919866); also: nearly all actives have a fitted effect of over 35% in size; also: potency is read from the fitted curve at half-maximal effect
How it was run: as §1

[10] = Quantitative High-Throughput drug screen in 47 multiple myeloma cell lines against the NCATS MIPE library collection: VP6_DJ cell viability assay (AID 1919867); also: nearly all actives have a fitted effect of over 40% in size; also: potency is read from the fitted curve at half-maximal effect
How it was run: as §1

[11] = Quantitative High-Throughput drug screen in 47 multiple myeloma cell lines against the NCATS MIPE library collection: UTMC2_PLB cell viability assay (AID 1919868); conditions: CellTiter-Glo ATP luminescence, 48 h; viability (% of DMSO control): at 45.8 µM (top of the series) unless noted; also: nearly all actives have a fitted effect of over 55% in size; also: potency is read from the fitted curve at half-maximal effect
How it was run: as §1

[12] = Quantitative High-Throughput drug screen in 47 multiple myeloma cell lines against the NCATS MIPE library collection: PE2_PLB cell viability assay (AID 1919869); also: nearly all actives have a fitted effect of over 35% in size; also: potency is read from the fitted curve at half-maximal effect
How it was run: as §1

[13] = Quantitative High-Throughput drug screen in 47 multiple myeloma cell lines against the NCATS MIPE library collection: PCM6_Riken cell viability assay (AID 1919870); also: nearly all actives have a fitted effect of over 30% in size; also: potency is read from the fitted curve at half-maximal effect
How it was run: as §1

[14] = Quantitative High-Throughput drug screen in 47 multiple myeloma cell lines against the NCATS MIPE library collection: RPMI8226_ATCC cell viability assay (AID 1919871); also: nearly all actives have a fitted effect of over 30% in size; also: potency is read from the fitted curve at half-maximal effect
How it was run: as §1

[15] = Quantitative High-Throughput drug screen in 47 multiple myeloma cell lines against the NCATS MIPE library collection: OPM2_DSMZ cell viability assay (AID 1919872); also: nearly all actives have a fitted effect of over 30% in size; also: potency is read from the fitted curve at half-maximal effect
How it was run: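 Primary qHTS used for cherry-picking: cells at 500/well, library compounds for 48 h (37C, 5% CO2), luminescent ATP assay.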

[16] = Quantitative High-Throughput drug screen in 47 multiple myeloma cell lines against the NCATS MIPE library collection: KMS11_JCRBsus cell viability assay (AID 1919873); also: nearly all actives have a fitted effect of over 50% in size; also: potency is read from the fitted curve at half-maximal effect
How it was run: as §1

[17] = Quantitative High-Throughput drug screen in 47 multiple myeloma cell lines against the NCATS MIPE library collection: KMS28BM_JCRB cell viability assay (AID 1919874); also: nearly all actives have a fitted effect of over 35% in size; also: potency is read from the fitted curve at half-maximal effect
How it was run: as §1

[18] = qHTS drug screen for cell cycle checkpoint inhibitors in PARPi-resistant BRCA-mutant ovarian cancer cell lines. (AID 1963452; calls by dose curve); conditions: PEO1/OlaR viability, CellTiter-Glo luminescence, 96 h, stronger effect = lower value
How it was run: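 PEO1, PEO4 and PEO1/OlaR ovarian cancer cells, 600 per well, exposed 96 h at 37C to a dilution series. Viability read by CellTiter-Glo luminescence, normalized to DMSO and empty wells; activity summarized as Z-AUC.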

[19] = Quantitative High-Throughput drug screen in 47 multiple myeloma cell lines against the NCATS MIPE library collection: L363_DSMZ cell viability assay (AID 1918984); also: nearly all actives have a fitted effect of over 40% in size; also: potency is read from the fitted curve at half-maximal effect
How it was run: as §1

[20] = qHTS for identification of novel therapeutic agents for treatment of microphthalmiaassociated transcription factor (MiT) renal cell carcinoma (RCC) (AID 1963991); conditions: CellTiter-Glo, 48 h, stronger effect = lower value
How it was run: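 Three TFE3-fusion RCC cell lines (UOK109, UOK124, UOK145), 500 cells/well, were exposed to the 1912-compound MIPE 4.0 library for 48 hours at 37 C. Viability was read by CellTiter-Glo luminescence, normalised to DMSO (100%) and empty wells (0%), with 11-concentration curve fits.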

[21] = measured here: PEO1 parental Z-AUC
[22] = TFE3-RCC UOK109 viability, measured here: UOK109 Z-AUC
[23] = TFE3-RCC viability, measured here: UOK124 Z-AUC
[24] = TFE3-RCC viability, measured here: UOK145 Z-AUC

Cn1cncc1[C@@](N)(c1ccc(Cl)cc1)c1ccc2c(c1)c(-c1cccc(Cl)c1)cc(=O)n2C
0.145: Z-AUC [18, 21]
inactive: Z-AUC [18] -0.153
-0.275: Z-AUC ([18]; measured here: PEO4 Z-AUC)
active: Potency [1] 8.33 µM | Potency [2] 0.833 µM | Potency [3] 0.0148 µM | Potency [4] 7.43 µM | Potency [5] 16.6 µM | Potency [6] 13.2 µM | Potency [7] 23.5 µM | Potency [8] 1.87 µM | Potency [9] 0.332 µM | Potency [10] 14.8 µM | Potency [11] 0.833 µM | Potency [12] 16.6 µM | Potency [13] 20.9 µM | Potency [14] 5.26 µM | Potency [15] 11.8 µM | Potency [16] 7.43 µM | Potency [17] 20.9 µM

COc1ccc(OC)c(-c2nnc3ccc(-c4ccc(OC)c(O[C@@H]5CCOC5)c4)nn23)c1
inactive: Z-AUC [18] -1.33
-1.59: Z-AUC [18, 21]
-1.98: Z-AUC ([18]; measured here: PEO4 Z-AUC)
active: Potency [1] 14.8 µM | Potency [19] 10.5 µM | Potency [4] 16.6 µM | Potency [5] 8.33 µM | Potency [6] 18.7 µM | Potency [7] 7.43 µM | Potency [8] 8.33 µM | Potency [9] 7.43 µM | Potency [10] 6.62 µM | Potency [12] 8.33 µM | Potency [13] 7.43 µM | Potency [14] 18.7 µM | Potency [15] 23.5 µM | Potency [16] 6.62 µM | Potency [17] 7.43 µM

Cc1ccc2nc(NC(=O)CSc3nc4c(c(=O)n3-c3ccccc3)SCC4)sc2c1
active: Potency [1] 23.5 µM | Potency [19] 11.8 µM | Potency [4] 7.43 µM | Potency [5] 16.6 µM | Potency [6] 11.8 µM | Potency [7] 20.9 µM | Potency [8] 14.8 µM | Potency [10] 9.35 µM | Potency [12] 9.35 µM | Potency [14] 16.6 µM | Potency [15] 20.9 µM
inactive: Potency [11] | Z-AUC [18] 1.55
1.44: Z-AUC ([18]; measured here: PEO4 Z-AUC)
1.46: Z-AUC [18, 21]

O=C1CCC[C@@H]2[C@H]3CCC[N+]4([O-])CCC[C@@H](CN12)[C@@H]34 (stereo partly specified)
0.251: z-score [20, 23]
active: Potency [10] 6.62 µM
inactive: Potency [1] | Potency [19] | Potency [2] | Potency [5] | Potency [9] | Potency [12] | Potency [13] | Potency [15]
0.512: z-score [20, 24]
0.308: z-score [20, 22]

O=C(O)CO.[NH2-].[NH2-].[Pt+2]
inactive: Potency [1] | Potency [19] | Potency [2] | Potency [5] | Potency [8] | Potency [9] | Potency [10] | Potency [12] | Potency [13] | Potency [14] | Potency [15] | Potency [16] | Potency [17]
1.56: z-score [20, 23]
0.642: z-score [20, 22]
1.18: z-score [20, 24]

Cn1c(CNc2ccc(C(=N)N)cc2)nc2cc(C(=O)N(CCC(=O)O)c3ccccn3)ccc21
inactive: Potency [1] | Potency [19] | Potency [3] | Potency [4] | Potency [5] | viability [6] 127% | Potency [7] | Potency [8] | Potency [9] | Potency [14] | Potency [15] | Potency [16] | Potency [17] | Z-AUC [18] 3.54
1.25: z-score [20, 24]
1.13: z-score [20, 22]
3.55: Z-AUC [18, 21]
3.92: Z-AUC ([18]; measured here: PEO4 Z-AUC)
1.05: z-score [20, 23]

Nc1nc(NCCNc2ncc(-n3ccnc3)c(-c3ccc(Cl)cc3Cl)n2)ccc1[N+](=O)[O-]
active: Potency [1] 23.5 µM | Potency [19] 5.26 µM | Potency [4] 18.7 µM | Potency [8] 2.35 µM | Potency [9] 6.62 µM | Potency [10] 7.43 µM | Potency [12] 3.72 µM | Potency [13] 2.35 µM
inactive: Z-AUC [18] 0.218
0.907: Z-AUC [18, 21]
0.221: Z-AUC ([18]; measured here: PEO4 Z-AUC)

Cc1cc(Nc2cc(N3CCN(C)CC3)nc(C=Cc3ccccc3)n2)n[nH]1
active: Potency [1] 13.6 µM | Potency [2] 5.4 µM | Potency [3] 0.605 µM | Potency [4] 4.81 µM | Potency [5] 3.82 µM | Potency [6] 42.9 µM | Potency [7] 38.2 µM | Potency [8] 9.59 µM | Potency [9] 4.81 µM | Potency [10] 15.2 µM | Potency [11] 1.91 µM | Potency [12] 13.6 µM | Potency [13] 30.3 µM | Potency [14] 13.6 µM | Potency [15] 8.55 µM | Potency [16] 1.21 µM | Potency [17] 13.6 µM

Nc1nccc(Oc2ccc(NC(=O)c3c[nH]cc(-c4ccc(F)cc4)c3=O)cc2F)c1Cl
-1.14: Z-AUC ([18]; measured here: PEO4 Z-AUC)
inactive: Z-AUC [18] -0.747
active: Potency [1] 37.2 µM | Potency [2] 18.7 µM | Potency [3] 18.7 µM | Potency [4] 26.4 µM | Potency [5] 23.5 µM | Potency [6] 23.5 µM | Potency [7] 20.9 µM | Potency [8] 16.6 µM | Potency [9] 18.7 µM | Potency [10] 16.6 µM | Potency [11] 29.6 µM | Potency [12] 18.7 µM | Potency [13] 18.7 µM | Potency [14] 20.9 µM
-0.587: Z-AUC [18, 21]

CC(C)(O)CCc1ccc(OCc2cc(-c3cccc(OC(F)F)c3)c3ncccc3c2)cc1
inactive: Potency [1] | Potency [19] | Potency [2] | Potency [5] | viability [6] 123% | Potency [12] | Potency [13] | Potency [15] | Potency [16] | Potency [17] | Z-AUC [18] -0.38
active: Potency [8] 20.9 µM
0.147: Z-AUC ([18]; measured here: PEO4 Z-AUC)
0.0594: z-score [20, 24]
0.116: Z-AUC [18, 21]
0.14: z-score [20, 22]
0.328: z-score [20, 23]

Cc1cn(-c2cc(NC(=O)c3ccc(C)c(Nc4nccc(-c5cccnc5)n4)c3)cc(C(F)(F)F)c2)cn1
active: Potency [1] 20.9 µM | Potency [4] 13.2 µM | Potency [6] 26.4 µM | Potency [15] 14.8 µM
inactive: Potency [19] | Potency [3] | Potency [5] | Potency [7] | Potency [9] | Potency [10] | Potency [13] | Z-AUC [18] 0.642
0.692: Z-AUC [18, 21]
0.0156: Z-AUC ([18]; measured here: PEO4 Z-AUC)
